# In PubChem BioAssay AID489017 (The Scripps Research Institute Molecular Screening Center, 2010):
# A number with no mark means an inactive call. How the calls were made is not given here.
# Tested on: Rolipram
# Test: receptor, enzyme and CYP inhibition profiling – biochemical, Ricerca HitProfilingScreen, CYP450, selectivity assay for S1P4 antagonist project, profiling panel (AID 489017)
# Conditions: Ricerca receptor/enzyme binding panel plus CYP450, at 10 µM, stronger effect = higher value
smiles,measurement,value
CCc1cccc(CC)c1NC(=O)c1ccc(-c2cc(Cl)ccc2Cl)o1,inhibition,-2%
